Several values for one entry are separate records, joined by “and”; a condition that tells them apart may be missing. Equal values may be shown once. Out of some 240,000 compounds screened, about 1,300 (0.54%) were called active. About 1% were inconclusive and are not listed. Calls follow the shape of the dose curve; as a rule, active = well fitted inhibition curve with a large enough effect; inconclusive = small, poorly fitted or top-dose-only effect; inactive = flat fitted curve, though single readings scatter. For the sample, actives were picked, then their nearest neighbours and some compounds at random. More than one record can exist for a structure, and the calls need not agree.
Potency is read from the fitted curve at half-maximal effect.

ATP-dependent DNA helicase Q1 (Homo sapiens), sequence (P46063 whole entry, looked up): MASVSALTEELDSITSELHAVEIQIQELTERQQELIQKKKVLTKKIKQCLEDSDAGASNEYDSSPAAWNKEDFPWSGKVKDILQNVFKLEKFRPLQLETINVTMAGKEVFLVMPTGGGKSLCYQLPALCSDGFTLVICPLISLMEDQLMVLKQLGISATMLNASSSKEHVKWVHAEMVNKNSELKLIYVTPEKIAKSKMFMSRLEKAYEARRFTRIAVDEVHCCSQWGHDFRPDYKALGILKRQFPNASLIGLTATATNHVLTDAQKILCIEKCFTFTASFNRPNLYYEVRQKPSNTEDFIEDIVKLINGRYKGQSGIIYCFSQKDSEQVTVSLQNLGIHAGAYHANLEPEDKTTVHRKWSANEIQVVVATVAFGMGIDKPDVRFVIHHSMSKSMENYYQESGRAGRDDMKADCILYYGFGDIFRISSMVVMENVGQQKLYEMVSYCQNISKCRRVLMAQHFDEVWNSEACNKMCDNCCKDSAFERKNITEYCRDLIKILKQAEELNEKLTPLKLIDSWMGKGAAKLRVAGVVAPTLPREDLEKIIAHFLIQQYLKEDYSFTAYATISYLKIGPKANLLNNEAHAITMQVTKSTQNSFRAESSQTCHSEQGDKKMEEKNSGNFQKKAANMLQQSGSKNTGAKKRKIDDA

The test addresses ATP-dependent DNA helicase Q1 (Homo sapiens) (UniProt P46063). The test can be described thus: qHTS Assay for Inhibitors of RecQ-Like Dna Helicase 1 (RECQ1). Also: nearly all actives have a fitted effect of over 30% in size.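 As to activity, negative = inhibition: plate controls were vehicle for no effect and no enzyme for full effect.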 As to conditions: RECQ1 DNA unwinding, red fluorescence kinetic read; series mostly up to 57.3 µM; activity, negative = inhibition: at the top concentration. In short, it runs like this:
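50 nM RECQ1T1 preincubated 15 min with compound in Tris pH 8.0 buffer with MgCl2, DTT, Tween-20 and 2.5 ug/ml poly(dI-dC); started with 200 nM TAMRA/BHQ-2 forked duplex and 2 mM ATP. Unwinding read as fluorescence (525/598 nm), two reads 2 h apart.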
(qHTS replaces the single test concentration by a dilution series.)
On to `C/C=C\C=C\C(=O)N1CC2(CC(c3cccc(NC(=O)/C(C)=C\C)c3)=NO2)C[C@H]1C(N)=O` (stereo partly specified), for which the Potency is 20 µM (active).

With `COc1ccc(CC(N)C(=O)NC2C(O)[C@H](n3cnc4c(N(C)C)ncnc43)O[C@@H]2CO)cc1` (stereo partly specified), the “activity, negative = inhibition” value is -0.564% (inactive).

In the case of `CC(C)(C)[C@H]1C=C(C(=O)NCc2ccccc2)O[C@@H](OCc2ccc(CO)cc2)C1`, the result was inactive.

Consider `N#Cc1ccccc1CN1C(=O)S/C(=C/c2cccn2-c2cccc(C(=O)O)c2)C1=O`, for which the Potency was 28.2 µM (active).

On to `c1ccc(C2CNCc3c2ccc2ccccc32)cc1` (stereo unspecified), for which the outcome was inactive.

In the case of `CN(c1ccccc1)c1ccc(/C=c2\s/c(=C(/C#N)C(=O)C(C)(C)C)n(Cc3ccco3)c2=O)cc1`, the Potency was 17.8 µM (active).

For `CN(C)c1ccc(-n2cccc2/C=C2/SC(=Nc3ccc(F)cc3)NC2=O)cc1`, the “activity, negative = inhibition” value was -1.05% (inactive).

In the case of `Cc1nc2ccc(C(=O)N3CCN(c4ccccc4)CC3)cc2s1`, the “activity, negative = inhibition” value was 0.371% (inactive).

For the compound `O=C1OCCN1C(=O)[C@H]1[C@H](c2ccc(F)cc2)C(c2ccccc2)=NN1c1ccc(Br)cc1`, the “activity, negative = inhibition” value was -15.4% (inactive).

For `CSc1ccccc1N1CCN(CCCCCC(=O)NC2CCCc3ccccc32)CC1` (stereo unspecified), the “activity, negative = inhibition” value was -8.54% (inactive).

As to `Cc1c(Cl)cccc1NC(=O)CC1SC(=NCC2CCCO2)NC1=O` (stereo unspecified), the “activity, negative = inhibition” value was -5.65% (inactive).

On to `Clc1ccccc1CSc1nnc(-c2ccco2)c(-c2ccco2)n1`, for which the Potency was 35.5 µM (active).

As for `CCN=C1SC(CC(=O)Nc2ccc(C)cc2)C(=O)N1CC` (stereo unspecified), the “activity, negative = inhibition” value is -10.1% (inactive).

As for `O=P(O)(O)C(O)c1ccc2ccccc2c1` (stereo unspecified), the “activity, negative = inhibition” value was -4.2% (inactive).

`CCOC(=O)CC1C(=O)NCCN1c1nc2c(C)cccn2c(=O)c1/C=C1\SC(=S)N(C(C)CC)C1=O` (stereo unspecified): the Potency is 35.5 µM (active).

For the compound `c1ccc(CSc2nnc(-c3ccco3)c(-c3ccco3)n2)cc1`, the Potency is 11.2 µM (active).

Consider `NCCCCC(N)C(=O)O` (stereo unspecified), for which the “activity, negative = inhibition” value was -3.84% (inactive).

On to `Cc1cccn2c(=O)c(/C=C3\SC(=S)N(CC(C)C)C3=O)c(NCCCOC(C)C)nc12`, for which the “activity, negative = inhibition” value is 2.64% (inactive).

In the case of `COC(=O)CCc1ccccc1S(=O)(=O)N(CCC(=O)OC)Cc1ccccc1`, the “activity, negative = inhibition” value was -5.73% (inactive).

On to `CCCCCC(O)c1cccc(OCc2ccc3ccccc3n2)c1` (stereo unspecified), for which the Potency result was “inactive and 28.2 µM (active)”.

Take `Brc1ccc(CSc2ccc(-c3ccco3)nn2)cc1`: the call was inactive.

With `Cc1cc(=O)[nH]c(SCC(N)=O)c1C#N`, the “activity, negative = inhibition” value was -0.259% (inactive).

`O=C1CN(Cc2ccccc2)S(=O)(=O)c2ccccc21`: the “activity, negative = inhibition” value is -2.98% (inactive).

In the case of `Fc1ccc(Cl)cc1-c1nc(Nc2ccncc2)c2nccnc2n1`, the “activity, negative = inhibition” value is 7.16% (inactive).

As for `COCCNC(=O)Nc1ccc2nc(-c3ccco3)c(-c3ccco3)nc2c1`, the Potency is 8.91 µM (active).

Take `N#C/C(=C\c1ccc(O)c(O)c1)C(N)=O`: the compound was called inactive.

`O=[N+]([O-])c1ccc(N2CCSCC2)cc1O`: the “activity, negative = inhibition” value is -5.86% (inactive).

With `CCCN1CCC(=O)N(C(CSc2ccc(C)cc2)Cc2ccccc2)CC1` (stereo unspecified), the “activity, negative = inhibition” value was -7.14% (inactive).

As for `Cc1ccc(-n2nc3c(c2NC(=O)c2ccc4c(c2)OCO4)CSC3)c(C)c1`, the “activity, negative = inhibition” value is 0.297% (inactive).

Turning to `CC/C=C/C(=O)N1CC2(CC(c3cccc(NC(=O)CC)c3)=NO2)C[C@H]1C(N)=O` (stereo partly specified), the “activity, negative = inhibition” value is 7.15% (inactive).

With `CC(C)c1cnc(NC(=O)Cc2ccccc2)s1`, the call was inactive.

Regarding H-EHIPA-OH, the “activity, negative = inhibition” value is -4.14% (inactive).

Regarding `CC(=O)OCC(NC(=O)C(Cc1ccccc1)NC(=O)OC(C)(C)C)C1OC(n2ccc(=O)[nH]c2=O)C(OC(C)=O)C1OC(C)=O` (stereo unspecified), the outcome was inactive.

For `Cc1cccc(N=C2NC(=O)/C(=C/c3cn(C)c4ccccc34)S2)c1`, the “activity, negative = inhibition” value was -12.2% (inactive).

For `CC[C@H](C)[C@H](NC(=O)[C@H](Cc1ccc(O)cc1)NC(=O)[C@@H](NC(=O)[C@H](CCCN=C(N)N)NC(=O)[C@@H](N)CC(=O)O)C(C)C)C(=O)N[C@@H](Cc1cnc[nH]1)C(=O)N1CCC[C@H]1C(=O)N[C@@H](Cc1ccccc1)C(=O)O`, the “activity, negative = inhibition” value was 14.2% (inactive).

For the compound `CCOC(=O)c1ccc[n+](CC(=O)Nc2ccccc2OC(F)F)c1`, the “activity, negative = inhibition” value is -1.34% (inactive).

On to `Cc1ccc(NC(=O)CSc2nnc(CNC(=O)c3ccccc3F)o2)cc1`, for which the “activity, negative = inhibition” value was -3.3% (inactive).

Turning to `COc1ccc(C2/C=C\CN(C(=O)c3ccc(C)cc3)C(Cc3ccccc3)C(=O)N2Cc2ccc(F)cc2)cc1` (stereo unspecified), the result was inactive.

With `CCOC(=O)C1=NOC(Cn2cc(C(C)=O)c(=O)[nH]c2=O)C1` (stereo unspecified), the “activity, negative = inhibition” value is -3.54% (inactive).

On to `C[C@H]1CCC[C@@]2(C)CCCC[C@]12O`, for which the “activity, negative = inhibition” value is -12% (inactive).

In the case of `O=C(Nc1cc(C(=O)Nc2ccc(S(=O)(=O)O)cc2)cc(C(=O)Nc2ccc(S(=O)(=O)O)cc2)c1)Nc1cc(C(=O)Nc2ccc(S(=O)(=O)O)cc2)cc(C(=O)Nc2ccc(S(=O)(=O)O)cc2)c1`, the “activity, negative = inhibition” value was 9.47% (inactive).

Take `CO[C@@]12[C@@H](COC(N)=O)C3=C(C(=O)C(C)=C(N)C3=O)N1C[C@@H]1N[C@@H]12`: the call was inactive.

Take `COc1ccc(-c2ccc(OC)c(C3C4C=CCC(C)C4C(=O)N3Cc3ccccc3)c2)cc1C` (stereo unspecified): the “activity, negative = inhibition” value is -11% (inactive).

With `CCOC(=O)CC1C(=O)NCCN1C(=O)COc1ccc(Br)cc1C` (stereo unspecified), the “activity, negative = inhibition” value is -8.2% (inactive).

As to `CCCCOC(=O)c1ccc(NC(c2ccc(C)cc2)P(=O)(OC)OC)cc1` (stereo unspecified), the Potency is 17.8 µM (active).

Turning to `O=C(NCc1ccccc1)C1=C[C@H](C2CC2)C[C@H](OCc2ccc(CO)cc2)O1`, the “activity, negative = inhibition” value is -0.989% (inactive).

On to `Oc1ccc(O)c2c(O)cccc12`, for which the Potency was 3.98 µM (active).

Consider `C/C(=N\NC(=S)NCc1ccccc1)c1ccc(Cl)cc1`, for which the Potency is 31.6 µM (active).

`Cc1cc(=O)[nH]c(SCC(=O)Nc2ccc(Br)cc2)n1`: the outcome was inactive.

`O=C(CSC1=Nc2ccccc2C2=NC(CC(=O)NCc3ccco3)C(=O)N12)NCc1ccco1` (stereo unspecified): the “activity, negative = inhibition” value is 9.12% (inactive).

For the compound `CC(=O)Nc1ccc(S(=O)(=O)N2N=NC3C2C2CC4C3(CN(C(=O)OC(C)(C)C)S4(=O)=O)O2)cc1` (stereo unspecified), the Potency result is “inactive”.

`O=C1CSC(=S)N1/N=C/c1ccc(O)c([N+](=O)[O-])c1`: the Potency was 25.1 µM (active).

Take `Cc1sc2nc(CSCC(=O)Nc3c(Cl)cccc3Cl)[nH]c(=O)c2c1C`: the “activity, negative = inhibition” value was -7.69% (inactive).

With `CCCC(=O)Nc1c(O)c2ccccc2[nH]c1=O`, the “activity, negative = inhibition” value is -7.38% (inactive).

For `S=c1[nH]c2ccccc2c2ccccc12`, the “activity, negative = inhibition” value is -10.8% (inactive).

For `CNC(=O)[C@]1(C(F)(F)F)C[C@H](CCc2ccccc2)CCCO1`, the compound was called inactive.

For `NCCC(=O)c1ccccc1N`, the outcome was inactive.

Turning to `COc1ccc(Cl)cc1NC(=O)Cn1nc(-c2ccc(C)cc2)n(C)c1=S`, the “activity, negative = inhibition” value was -2.73% (inactive).

Consider `NC(=O)C1=C[C@@H](c2csc3ccccc23)C[C@@H](OCc2ccc(CO)cc2)O1`, for which the “activity, negative = inhibition” value was -0.57% (inactive).

For `COc1ccc(/C=N/NC(=O)c2ccncc2)cc1CN1CCCc2ccccc21`, the “activity, negative = inhibition” value is -10.1% (inactive).

With `CN(C)S(=O)(=O)Oc1ccccc1C(=O)Nc1ccccc1Cl`, the “activity, negative = inhibition” value was 2.71% (inactive).

In the case of `CCOP(=O)(OCC)C(Nc1cccc(C)c1)c1ccc(F)cc1` (stereo unspecified), the “activity, negative = inhibition” value is 7.05% (inactive).

For `OCCC(O)CO` (stereo unspecified), the outcome was inactive.

`COc1ccc(CN2CCC(=O)c3ccccc3S2(=O)=O)cc1`: the compound was classed as inactive.

With `CCOC(=O)C1=NO[C@@]2(C=C(Br)C(=O)[C@H]3O[C@H]32)C1`, the Potency is 28.2 µM (active).

Take `Cc1cc(N(C)C)nc(Cl)n1`: the “activity, negative = inhibition” value was -18.3% (inactive).

Turning to `COc1ccc(Cl)cc1C(=O)NNC(=S)NC1CCCC1`, the “activity, negative = inhibition” value was 21.4% (inactive).

On to `Cc1ccc(S(=O)(=O)N2CCC(=O)N([C@H](COCc3ccccc3)Cc3ccccc3)CC2)cc1`, for which the “activity, negative = inhibition” value is -4.94% (inactive).

For `CC(C)C(=O)Nc1c(O)c2ccccc2[nH]c1=O`, the “activity, negative = inhibition” value is -12.4% (inactive).

Regarding `CCc1nnc(NC(=O)c2cccc(S(=O)(=O)N(C)c3ccc(OC)cc3)c2)s1`, the “activity, negative = inhibition” value is -3.08% (inactive).

As for `O=[N+]([O-])c1ccccc1S(=O)(=O)Nc1cccc2cccnc12`, the call was inactive.

The values are drawn from PubChem BioAssay AID2549 (National Center for Advancing Translational Sciences (NCATS), 2010).
